# The full list was thinned out, with hits kept by preference.
# Pf Dd2 inh = Plasmodium falciparum Dd2 growth inhibition. P. falciparum Dd2 growth, SYBR Green, 72 h. Potency, µM (series often up to 28.9 µM), for inactives: at the top dose activity, negative = inhibition, most hits filed as inhibitors. 120,000 compounds, 4.3% hits; active = well fitted inhibition curve with a large enough effect;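 note: plate controls were DMSO vehicle for no effect and reference drug for full effect; nearly all actives have a fitted effect of over 65% in size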
#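 Infected erythrocytes (Dd2, 0.3% parasitemia, 2.5% hematocrit final) are added to compound in RPMI-1640/Albumax II medium, grown 72 h at 37C in low oxygen, then lysed with saponin/Triton-X containing SYBR Green and read by fluorescence.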
# * = called active by the depositor; i = inactive; [ ] = dose if it differs, or a comment. Potency is the fitted concentration of half-maximal effect.
SMILES,Pf Dd2 inh
CC1(C)[C@H](Cc2cc(CN3CCN(c4ccccc4)CC3)on2)C[C@@H]1NC(=O)Nc1ccc(F)cc1,i
O=c1n(-c2ccc([N+](=O)[O-])cc2)nc2n1CCN(Cc1ccc(F)cc1)C2,-0.2%
COc1cccc(S(=O)(=O)NCC2Cn3cccc3C(=O)N2C)c1 (stereo unspecified),-4.6%
CCn1nccc1C(=O)N1C[C@@H](COCC2CC2)[C@H](c2ccncc2)C1,2.5%
CCN(Cc1ccccc1)C(=O)CC1CCCN(c2cn[nH]c(=O)c2)C1 (stereo unspecified),12.0%
COc1cccc([S+](=O)([O-])N2CCc3nc(C4CC4)nc(-c4ccc(Cl)cc4)c3C2)c1,-19.7%
Cc1nn(C)c(C)c1CCC(=O)N1CCN(c2ccc(C#N)cc2)C(=O)C1,5.0%
COc1ccc(NC(=O)Cn2c(=O)n(CC(=O)NCCc3ccccc3)c(=O)c3ccccc32)cc1,19.1%
CCOc1cccc(CC(=O)N2CCc3c([nH]c4ccccc34)C2c2ccc(SC)cc2)c1OCC (stereo unspecified),7.94µM*
CCCN(CC1CC1)C(=O)c1coc(COc2ccc3sc(C)nc3c2)n1,-9.5%
COCC(=O)NC[C@H]1OC[C@@H](NCc2ccc(F)cc2)[C@@H]1O,14.1µM*
CCCS(=O)(=O)N1CCC(Oc2ccc(-c3noc(C(C)C)n3)cc2)C1 (stereo unspecified),16.2%[5.79 µM]
CC(=O)N[C@@H]1CN(C(=O)c2[nH]c3c(C)ccc(C)c3c2C)C[C@H]1C(C)C,-25.5%
COc1cccc(-c2cc(C(=O)N[C@@H](C)C(N)=O)[nH]n2)c1,-15.1%
O=C(c1ccc(F)cc1)N1CCOC[C@H](Oc2cnccn2)C1,-5.8%[44.1 µM]
O=C1NCc2ccccc2CC12CCCCN2Cc1cccc(F)c1 (stereo unspecified),-28.6%
O=C(CN1CC2CC(C1)[C@H]1CCCC(=O)N1C2)Nc1ccc(N2CCOCC2)cc1 (stereo partly specified),-0.7%
Cc1ccc(C2=NC3(CCN(C(=O)c4cccc(N(C)C)c4)CC3)ON2)cc1,-8.0%
COc1ccc(-c2nc(C3CC3)nc3c2CCN(CC2CCCCC2)CC3)cc1,i
Cc1ccsc1CN1CCc2nc(N(C)C)[nH]c(=O)c2CC1,-26.9%[5.79 µM]
O=[S+]([O-])(c1ccccc1)N1CC2(CCCN2Cc2cccnc2)Cc2ccccc21 (stereo unspecified),11.2µM*
COCC(=O)N[C@H]1CO[C@H]2[C@@H]1OC[C@@H]2Nc1nccc(-c2cccc(C#N)c2)n1,11.2µM*
Cc1ccc(Cl)cc1N1CCN(C(=O)c2cnn(C(C)(C)C)c2C2CCN(C(=O)OC(C)(C)C)CC2)CC1,7.94µM*
CCc1ccc(C(=O)N2CCC(N3C(=O)CCC3C(=O)NCc3ccccc3)CC2)cc1 (stereo unspecified),-14.1%
CN1C(=O)CC(C(=O)O)C12CCN(Cc1ncccn1)CC2 (stereo unspecified),-6.3%
SMILES,Pf Dd2 inh
C=CCOc1cccc(C(=O)N2CCC(Cc3ccc(OC)cc3)(C(=O)OCC)CC2)c1,i
O=C(O)C1CCc2nnc(C3CCN(C(=O)C4CCCCC4)CC3)n21 (stereo unspecified),14.4%
Cc1nc2c(c(-c3ccc(O)cc3)n1)CN(Cc1cccn1C)CCC2,-31.4%
CN1CCN(Cc2nc(C3(O)CCN(C(=O)C4CCCCC4)CC3)cs2)CC1,-12.9%[44.1 µM]
COc1ccccc1-c1nc(C(=O)N(C)C)n2ccncc12,3.3%
O=C1CO[C@H]2CCN(Cc3cccc(OC(F)(F)F)c3)CC[C@@H]2N1Cc1c[nH]c2ccccc12,7.94µM*
O=[S+]1([O-])NC2(CCCN(Cc3ccc(C(F)(F)F)cc3)C2)COc2ccccc21 (stereo unspecified),0.4%
CC1=C[C@@H](CNC(=O)c2cccnc2)[C@H](C(C)C)C[C@H]1CC(=O)NC1CCCC1,i
COc1ccc(-c2ccccc2NC(=O)C2CCCN(Cc3cccc(F)c3F)C2)cc1 (stereo unspecified),i
Cc1cc(Cl)ccc1S(=O)(=O)N1CCCC1c1nncn1Cc1ccncc1 (stereo unspecified),-14.1%
O=C(c1cc(F)ccc1F)N1CCCC(Cc2nc(C3CCOCC3)no2)C1 (stereo unspecified),9.7%
CCOC(=O)c1[nH]c2c(c1Cc1ccccc1)C(=O)CC(c1ccc(Cl)cc1)C2 (stereo unspecified),10µM*
O=C(c1n[nH]c2c1CN(Cc1cccnc1)CC2)N1CCOCC1,31.6%
CCOC(=O)c1cccc(Nc2c3c(nc4ccccc24)CCC3)c1,10µM*
Cc1ccc(Cc2c(C)nc3c(-c4ccccc4)c(C)[nH]n3c2=O)cc1,-19.9%
COc1ccc(CC(=O)NC2CCN(c3cc(-c4ccc(Cl)cc4)[nH]n3)CC2)cc1OC,i
COC[C@H]1CCCN1[C@@H]1[C@H](O)[C@H](CO)O[C@@H]1CN(Cc1ccc(F)cc1)Cc1ccc(F)cc1,4.47µM*
COc1ccc(Nc2cc(C(=O)NCCCN(C)C3CCCCC3)c3ccccc3n2)cc1,5.62µM*
CC(C)(C)C(=O)N1CCC2(CC1)C(=O)N(CC(=O)Nc1cccc(Cl)c1)CN2c1ccccc1,3.98µM*
COc1ccc(OC)c(CNCc2c(C(=O)O)n(Cc3ccccc3)c3cc(OC)ccc23)c1,i
CN(CC1CCOCC1)C(=O)Cc1ccc(F)cc1,-6.3%
COc1ccc(-c2nc(C)nc3c2CCN(C(=O)c2ccc(C)cc2)CC3)cc1,-18.8%
COc1cccc(-c2cc(-c3c(C)noc3C)c3cncn3c2)c1OC,-18.7%[44.1 µM]
O=C1Nc2ccccc2C12CCN(Cc1cccc3ccccc13)CC2,23.7%
COc1ccc(CN2CC3(CCN(C(=O)c4cn[nH]c4-c4ccc(F)cc4)CC3)C2=O)cc1,-2.0%
SMILES,Pf Dd2 inh
CC(C)n1ccnc1CN1CCc2onc(-c3ccc(Cl)cc3)c2C1,12.6µM*
Cc1cc2nc3n(c(=O)c2n1CC(=O)Nc1ccc(Br)cc1F)CCC3,i
CCOc1ccc(C(=O)N2C[C@@H](COC)[C@H](C(N)=O)C2)cc1,-0.9%
COC(=O)CC[C@H]1CNC(=O)[C@@H]2[C@@H](CCN2C(=O)NC(C)C)N1C,4.8%[44.1 µM]
CCc1ccccc1CN1CCC2(CC1)Cc1ccccc1CNC2=O,-8.7%
CCOC(=O)c1nc(Nc2ccc(C(C)=O)cc2)c2ccccc2n1,-11.1%
CCc1nc2c(c(-c3ccc(Cl)cc3)n1)CCN(C(=O)c1ccccn1)CC2,-3.1%
CN1CCN(Cc2nc(C3(O)CCNCC3)cs2)CC1,19.7%[44.1 µM]
O=C(NCC12CCC=C1N(Cc1ccccc1)C(=O)CC2)c1cccnc1 (stereo unspecified),i
COc1cc(CN2C[C@@H]3C(=O)N(CCc4ccccc4)C(=O)[C@@H]3C2)cc(OC)c1,i
CCc1nc2c(c(-c3ccc(Cl)cc3)n1)CN(Cc1cccc(F)c1)CC2,10µM*
CCn1ncc(N2CCCC(CC(=O)NC3CCCCC3)C2)cc1=O (stereo unspecified),29.9%
O=C1C(N2CCN(S(=O)(=O)c3cccs3)CC2)CCN1Cc1ccccn1 (stereo unspecified),i
CN1C(=O)CS(=O)(=O)C12CCN(C(=O)c1ccc3c(c1)OCO3)CC2,11.3%
c1cnc2nc(C3CCNCC3)[nH]c2c1,-4.2%[44.1 µM]
COc1ccc(NC(=O)c2sc3nc4c(cc3c2N)CN(Cc2ccccc2)CC4)cc1OC,i
COc1ccc(NC(=O)N2CC(N(C3CCOCC3)S(C)(=O)=O)C2)c(C)c1,i

# Bioassay records (PubChem)
